Results reported in PubChem BioAssay AID1851 (National Center for Advancing Translational Sciences (NCATS), 2009).
Hit rate of the full screen: of about 16,000 compounds, about 5,800 (36%) were called active. About 23% were inconclusive and are not listed. The list shows a part of the results. Unmarked numbers belong to inactive results. Calls come from the whole dose curve; as a rule, active = well fitted curve in the direction sought with a large enough effect; inconclusive = small, poorly fitted or top-dose-only effect, or effect the other way; inactive = no such curve, though single readings can be large or run the other way.

Biological target: Cytochrome P450 2C19 (Homo sapiens) (UniProt P33261)
Sequence (P33261 whole entry, looked up): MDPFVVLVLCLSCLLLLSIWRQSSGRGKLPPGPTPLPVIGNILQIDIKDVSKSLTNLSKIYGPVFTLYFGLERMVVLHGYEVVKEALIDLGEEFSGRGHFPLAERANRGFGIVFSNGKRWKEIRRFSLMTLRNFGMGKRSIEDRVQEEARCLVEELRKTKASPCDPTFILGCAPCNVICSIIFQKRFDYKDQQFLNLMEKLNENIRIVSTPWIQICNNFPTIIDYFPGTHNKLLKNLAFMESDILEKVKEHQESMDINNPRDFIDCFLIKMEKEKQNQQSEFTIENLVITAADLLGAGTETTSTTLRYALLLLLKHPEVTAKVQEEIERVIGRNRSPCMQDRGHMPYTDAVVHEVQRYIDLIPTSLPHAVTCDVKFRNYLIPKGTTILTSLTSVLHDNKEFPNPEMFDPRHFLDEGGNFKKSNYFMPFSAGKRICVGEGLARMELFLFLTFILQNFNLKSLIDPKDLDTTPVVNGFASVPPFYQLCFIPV
Experiment: Cytochrome panel assay with activity outcomes
Details: recombinant CYP, pro-luciferin dealkylation, luminescence, p450-cyp2c19; series mostly up to 57.1 µM; activity, negative = inhibition: at the top concentration
% is set by controls: 0 for no effect and ±100 for the full control effect.

Row | SMILES | activity, negative = inhibition | AC50
1 | O=C(Cn1c(-c2cscn2)nc2ccccc21)Nc1cc(F)ccc1F |  | 3.16 µM (active)
2 | CCCCN1C(=O)C(NC(=O)C2CC2)(C(F)(F)F)C2=C1CC(C)(C)CC2=O (stereo not drawn) |  | 20 µM (active)
3 | N#C/C(=C\N1CCNC1=S)C(=O)c1ccc2ccccc2c1 | -10.2% [at 11.4 µM] | 
4 | Cn1cc(-c2nc3cnc(N4CCNCC4)nc3n(CCc3ccccc3)c2=O)c2ccccc21 |  | 2 µM (active)
5 | O=C(CCCn1c(=S)[nH]c2cc3c(cc2c1=O)OCO3)N1CCN(c2ncccn2)CC1 |  | 22.4 µM (active)
6 | CC[C@H](NC(C)C)[C@H](O)c1ccc(O)c(O)c1 | -17.7% | 
7 | CCCCOC1(c2ccccc2)OC(=O)c2ccccc21 (stereo not drawn) |  | 6.31 µM (active)
8 | Cc1ccc(SCC(=O)Nc2cccc(NC(=O)c3ccco3)c2)cc1 |  | 7.08 µM (active)
9 | COCCNC(=O)c1onc(CSc2ccc(Cl)cc2)c1C(=O)O |  | 3.55 µM (active)
10 | COC(=O)c1cc(NS(=O)(=O)c2ccc(N3CCCCCC3)c([N+](=O)[O-])c2)cc(C(=O)OC)c1 |  | 5.62 µM (active)
11 | CN(C)C(=O)c1ccc(-c2ccc3ncnc(N4CCC(C(=O)O)CC4)c3c2)cc1 | 6.88% | 
12 | O=C(NCCc1ccc(Cl)cc1)Nc1cccc(Cl)c1 |  | 0.891 µM (active)
13 | COc1ccccc1C(=O)Nc1cc2c(ccc3ccccc32)oc1=O | 5.52% | 
14 | OCCN1CCOCCOCCN(CCO)CCN(CCO)CC1 | -16.8% | 
15 | Cc1ccc(-c2nn3c(C)nnc3c3ccccc23)cc1S(=O)(=O)NCc1ccccc1 |  | 5.01 µM (active)
16 | Cc1ccc(NC(=O)c2ccc(NCC3CCCO3)c([N+](=O)[O-])c2)cc1Cl (stereo not drawn) |  | 5.01 µM (active)
17 | c1ccc(CSc2ncnc3c2sc2nc(N4CCOCC4)c4c(c23)CCCC4)cc1 |  | 7.08 µM (active)
18 | O=c1nc2ccccc2c2n1CC(CN1CCN(c3cccc(Cl)c3)CC1)N2 (stereo not drawn) | -22.4% | 
19 | COc1ccc(CCn2c(=N)c(C(=O)NCc3ccco3)cc3c(=O)n4ccccc4nc32)cc1 |  | 11.2 µM (active)
20 | Cc1cccc(CSc2cccc3cccnc23)c1 |  | 2.24 µM (active)
21 | CCCC(=O)Nc1nnc(CCN2CCCCC2)s1 | -9.25% | 
22 | O=C(Nc1ccccc1)N1CC2(CCN(C(=O)c3ccco3)CC2)C1 | 10.4% | 

Row | SMILES | activity, negative = inhibition | AC50
23 | CC1CCC(C(C)C)C(OCC(O)CN2CCN(Cc3ccccc3)CC2)C1 (stereo not drawn) |  | 3.55 µM (active)
24 | CCn1c(CSCc2ccc(C)cc2)nnc1SCC(=O)NCc1ccccc1 |  | 14.1 µM (active)
25 | CCNc1ncc2nc(-c3ccc(OC)cc3)c(=O)n(Cc3cccc(OC)c3)c2n1 | -18.3% | 
26 | O=C(CSc1n[nH]c(-c2ccccc2O)n1)N1CCCc2ccccc21 |  | 2.51 µM (active)
27 | COc1cccc(-c2nccc(NC3CCNCC3)n2)c1 | -23% | 
28 | COc1ncc2nc(-c3ccccc3)c(=O)n(C)c2n1 | -34.3% | 
29 | Cn1nc(-c2ccc(N3CCOCC3)c(NS(=O)(=O)c3ccc(Cl)cc3)c2)c2ccccc2c1=O |  | 0.708 µM (active)
30 | CC(=NC1CCCCC1)c1ccccc1O | 3.59% [at 11.4 µM] | 
31 | O=C(Nc1nnc(CCS(=O)(=O)c2ccc(Br)cc2)s1)c1ccc([N+](=O)[O-])cc1 | -15.8% | 
32 | COc1cccc(Cn2c(=O)cnc3cnc(Nc4cccc(OC)c4)nc32)c1 |  | 3.98 µM (active)
33 | c1ccc2c(c1)c1ccccc1n2Cn1c2ccccc2c2ccccc21 |  | 0.398 µM (active)
34 | Cn1c(CCNC(=O)c2ccccc2Cl)n[nH]c1=S | 22.3% | 
35 | C#CCCCO/N=C1/C[C@@H](O)[C@@H](O)[C@@H]2[C@@H]3C(=O)N(C4CCCCC4)C(=O)[C@H]3CC[C@@H]12 | -32.2% [at 11.4 µM] | 
36 | CCNc1ncc2nc(-c3ccc(F)cc3)c(=O)n(-c3ccc(OC)cc3)c2n1 | -14.2% | 
37 | C=CCOC(=O)/C(=C\c1cccc2ccccc12)NC(=O)c1ccccc1 |  | 0.398 µM (active)
38 | c1ccc(CNc2ncnc3ccc(-c4ccc5c(c4)OCO5)cc23)cc1 |  | 3.16 µM (active)
39 | CCCCNc1ccc(C(=O)OCCOCCOCCOCCOCCOCCOCCOCCOCCOC)cc1 | 2.87% [at 25.6 µM] | 
40 | CS(=O)(=O)N1CCN(c2c(Cl)cccc2[N+](=O)[O-])CC1 |  | 14.1 µM (active)
41 | NS(=O)(=O)c1cc2c(cc1Cl)NC(CSCc1ccccc1)=NS2(=O)=O | 3.64% [at 25.6 µM] | 
42 | Clc1ccc(CSc2ncnc3c2ncn3[C@@H]2CCCCO2)cc1 | -40.6% [at 11.4 µM] | 
43 | C/C(=C\c1ccco1)C1C(C#N)=C(N)Oc2n[nH]c(-c3ccccc3)c21 (stereo not drawn) |  | 2.24 µM (active)
44 | CCCCCCCCn1cc(C(C)=O)c(=O)[nH]c1=O |  | 17.8 µM (active)

Row | SMILES | activity, negative = inhibition | AC50
45 | CCNc1ncc2nc(-c3cccs3)c(=O)n(C[C@H]3CCCO3)c2n1 | -9.35% | 
46 | CC(C)(C)c1ccc(CN(Cc2ccco2)Cc2nnnn2C2CCCC2)cc1 |  | 2.24 µM (active)
47 | COc1cc(Br)c(C(C)NC(=O)c2cccc(Br)c2)cc1OC (stereo not drawn) |  | 2.24 µM (active)
48 | CN1CCc2cc3c(cc2[C@@H]1[C@@H]1C(=O)Oc2c1ccc1c2OCO1)OCO3 |  | 0.02 µM (active)
49 | COc1ccc(-n2c(=O)c(C)nc3cnc(Nc4ccccc4)nc32)cc1 | -35.7% | 
50 | COc1ccc(CCN2C(=O)C(O)=C(C(=O)c3ccco3)C2c2cccs2)cc1OC (stereo not drawn) | -19.4% | 
51 | CC(=O)C[C@H](O)[C@@H](NC(=O)OC(C)(C)C)C(C)C | -9.61% [at 11.4 µM] | 
52 | COc1ccc(-n2c(=O)c(-c3cccs3)nc3cnc(N4CCN(C)CC4)nc32)cc1 | -21.9% | 
53 | Oc1ccc(C2Nc3cccc4cccc(c34)N2)c(O)c1 |  | 5.62 µM (active)
54 | CCCCn1nc2cc(C(=O)NCCCCc3ccccc3)ccc2c1OCC |  | 22.4 µM (active)
55 | Cc1noc(C)c1-c1ccc2ncnc(NCCN3CCOCC3)c2c1 | -20.8% | 
56 | O=C(c1ccco1)N1CCC[C@@]2(CCN(c3ccncc3)C2)C1 | -25.6% | 
57 | Cc1cc([C@](C)(N)C(=O)O)ccc1P(=O)(O)O | 0.228% | 
58 | CSc1ccc(S(=O)(=O)Nc2ccc3c4c(cccc24)CC3)cc1 |  | 0.447 µM (active)
59 | Cc1ccc(C(=O)c2cn(-c3ccc(F)c(Cl)c3)nn2)cc1 | -17.5% | 
60 | c1ccc2c(CSc3nnc(-c4ccncc4)o3)cccc2c1 |  | 0.282 µM (active)
61 | Cc1ccccc1-c1nc(NC2CCNCC2)c2ccccc2n1 | -11.2% | 
62 | O=C(NCC1CCCO1)c1onc(CSc2ccccc2F)c1C(=O)O (stereo not drawn) | 37.7% | 
63 | Cc1ccc2nc(-c3ccccc3)cc(C(=O)NCCCn3ccnc3)c2c1 |  | 2 µM (active)
64 | CCNc1ncc2nc(CCc3ccccc3)c(=O)n(Cc3ccc(F)cc3)c2n1 | -33.5% | 
65 | CCc1c(O)nc2sc3ccccc3n2c1=O | 8.36% | 
66 | COCCOC(=O)C1=C(C)NC(=O)N(C(C)=O)C1c1ccc(Cl)cc1 (stereo not drawn) |  | 3.55 µM (active)

Row | SMILES | activity, negative = inhibition | AC50
67 | CC(C)c1ccc(-c2nnn(CCC(=O)O)n2)cc1 | -25.8% | 
68 | Cc1noc(C)c1CS(=O)(=O)c1ccc(Br)cc1 |  | 0.282 µM (active)
69 | Fc1ccc(-c2csc(N3CCC(c4ccccc4)C3)n2)cc1 (stereo not drawn) |  | 11.2 µM (active)
70 | O=C(N/N=C(\c1ccccc1)c1cccnc1)C(O)(c1ccccc1)c1ccccc1 |  | inactive
71 | Cc1cccc(OCCn2c(-c3ccco3)nc3ccccc32)c1 |  | 1.58 µM (active)
72 | Nc1nc(N)nc(CCCc2nc(N)nc(N)n2)n1 | 103% [at 11.4 µM] | 
73 | CCSc1nc2ccccc2n1C(=O)/C=C\c1ccc(OC)c(OC)c1 |  | 7.94 µM (active)
74 | Cc1ccccc1NC(=O)CSc1nc(N2CCCCC2)nc(N2CCCCC2)n1 |  | 0.355 µM (active)
75 | O=C(O)CCC(=O)N1CCN(c2ccccn2)CC1 | -10.9% | 
76 | Cc1cc(C)cc(N(CC(=O)NCCSc2ccccn2)S(=O)(=O)c2ccccc2)c1 |  | 2.24 µM (active)
77 | CN(C)Cc1ccccc1-c1nccc(N(C)C)n1 | 3.03% | 
78 | COC(=O)[C@@]1(Cc2ccccc2)[C@H]2c3cc(C(=O)N4CCCC4)[nH]c3C[C@H]2CN1C(=O)c1ccccc1 |  | 0.501 µM (active)
79 | CC1(C)CC(=O)c2c(Cc3ccccc3)n[nH]c2C1 |  | 15.8 µM (active)
80 | CCC(C(=O)c1ccccc1)N(C(=O)c1ccccc1Cl)N1C(=O)C2C3C=CC(C3)C2C1=O (stereo not drawn) |  | 3.55 µM (active)
81 | O=C1Cc2c([nH]c3ccc(Br)cc23)-c2ccccc2N1 | -35.7% | 
82 | Cc1cccc(C(=O)NC(=S)N2CCN(C)CC2)c1 | 18.4% | 
83 | CO[C@H]1COC(=O)[C@@H](Cc2ccccc2)NC(=O)[C@@H](C)COC(=O)C/C=C\[C@@H]1C | -5.86% [at 11.4 µM] | 
84 | COCCN(C(=O)Nc1ccc(OC)cc1OC)C1CCN(C(C)=O)CC1 | -21.1% | 
85 | Cc1cccc(NC(=O)CCS(=O)(=O)c2cccc3nsnc23)c1C |  | 14.1 µM (active)
86 | O=C(CSCc1ccccc1Cl)NNC(=S)Nc1ccccc1 |  | 2.24 µM (active)
87 | CCCCOc1ccc(/C=C/C(=O)NCCc2nc3ccccc3[nH]2)cc1 |  | 3.98 µM (active)
88 | COc1cccc(OC)c1C(=O)NC(=S)N1CCN(c2ccc(C(F)(F)F)cc2[N+](=O)[O-])CC1 |  | 14.1 µM (active)

Row | SMILES | activity, negative = inhibition | AC50
89 | Cc1nn(C(=O)c2cccnc2)c(C)c1Sc1ccc(Br)cc1 |  | 0.631 µM (active)
90 | O=C(O)CSc1cc(-c2ccccc2)nc2ccccc12 | 1.28% [at 11.4 µM] | 
91 | CCN(CC)c1ccc2c(Cl)cc(=O)oc2c1 |  | 11.2 µM (active)
92 | CC(C)(N=NC(C)(C)C1=NCCN1)C1=NCCN1 | 30.5% [at 11.4 µM] | 
93 | CCOC(=O)C(=CNCC(=O)O)C(=O)OCC | -8.91% | 
94 | COC(=O)c1cc(C#N)c(NCc2ccc(Cl)cc2Cl)nc1C |  | inactive
95 | CCOC(=O)Cc1c(C)nc2c(C#N)c[nH]n2c1=O | -24.9% | 
96 | CC(C)(C[C@@]1(C)NC(=O)NC1=O)OCc1ccccc1 | 18.1% [at 11.4 µM] | 
97 | O=S(=O)(c1ccccc1)N1CCC2(CC1)CN(Cc1nccs1)C2 | -10.2% | 
98 | O=S(=O)(O)c1cc(O)c2c(O)c(N=Nc3cccc4ccccc34)c(S(=O)(=O)O)cc2c1 | -44.3% [at 11.4 µM] | 
99 | CNc1nc(-c2ccccc2C)nc2ccccc12 |  | 10 µM (active)
100 | O=C(N/N=C/c1cccnc1)c1ccc([N+](=O)[O-])cc1 | -8.35% | 
101 | CC(C)CN1CCCC2(CCN(C(=O)c3csnn3)CC2)C1 | -12.1% | 
102 | COc1cc(NC(=O)Cc2c(C(=O)O)[nH]c3ccccc23)cc(OC)c1OC | 5.48% | 
103 | Cc1sc(N)c(C(=O)c2cccc(C(F)(F)F)c2)c1C | -19.2% | 
104 | Cc1ccc(S(=O)(=O)NC(=O)c2cccn2C)cc1 | 7.77% | 
105 | Cc1ncc(N=Nc2ccccc2Cl)c(-c2ccccc2)n1 |  | 14.1 µM (active)
106 | COc1ccc(C(=O)N2CCC3(CC2)CCN(C(c2ccccc2)c2ccccc2)CC3)cc1 | -41.3% | 
107 | CO[C@H]1COC(=O)[C@H]2CCCN2C(=O)C/C=C\[C@@H](C)[C@H](OC)COC(=O)C/C=C\[C@@H]1C | 19.4% [at 11.4 µM] | 
108 | Cc1nn(C)c(Cl)c1NC(=O)OCc1ccc(F)cc1 |  | 7.08 µM (active)
